Molecules are shown by their SMILES.

The values that follow come from publication PMC7826789 (International Journal of Molecular Sciences, 2021).

As to `COc1cc(Nc2cnc(C#N)c(O[C@H](C)CN(C)C)n2)ncc1-c1cnn(C)c1` [CCT244747], the Kinases covered entry in the assay with RPS6KA3 was “RPS6KA3”.

With `CCn1c(-c2nonc2N)nc2cncc(C(=O)N3CC[C@H](N)C3)c21.Cl` [SB-772077-B], the Kinases covered result in the assay with RPS6KA5 is reported as “RPS6KA5”; in the assay with RSK1, “RSK1”. For the compound `CCCNC(=O)c1ccc(Nc2ncc(C(F)(F)F)c(Nc3ccccc3C(C)=O)n2)c(Br)c1` [BI00801818], the Kinases covered result is given as “RSK1” in the assay on RSK1 and “RSK2” in the assay on RSK2. For the compound `COc1ccc2[nH]c3c4[nH]c5ccc(OC)cc5c4c4c(c3c2c1)C(=O)NC4=O` [GW296115X], the Kinases covered entry with RSK3 is on record as “RSK3”.

Consider `CC(C)N1CC(=O)N(C)c2cnc(Nc3cccc(S(=O)(=O)CCN4CCOCC4)c3)nc21` [BI00009348], for which the Kinases covered entry with RSK4 was “RSK4”. Consider `CCn1c(-c2nonc2N)nc2cncc(CNC3CCNCC3)c21` [SB-747651A], for which the Kinases covered result in the assay on RSK is on record as “RSK”.

`CCn1cc(-c2ccnc3[nH]c(-c4cccc(CN(C)C)c4)cc23)c(-c2ccc(NC(=O)N(C)C)cc2)n1` [GSK1070916]: the Kinases covered entry with SIK is given as “SIK”.

As for `COc1cc2c(cc1OC)C(=C(Nc1ccccc1)c1cccc(CN)c1)C(=O)N2` [BIBF0846CL], the Kinases covered result with SNARK was “SNARK”.
